Each structure is given as a SMILES string. Hit rate of the full screen: of about 330,000 compounds, about 1,500 (0.45%) were called active. Only a selection was taken, and actives are over-represented in it overall. Values without a mark were called inactive. Cut-off read from the data, not from the text of the source: active = inhibition above about 45% (passing the limit was not always enough); inconclusive = no clear call, values can overlap the other calls.

In general, inhibition refers to the drop in the measured response relative to a control, in per cent.

Ubiquitin-conjugating enzyme E2 N (Homo sapiens), sequence (P61088 whole entry, looked up): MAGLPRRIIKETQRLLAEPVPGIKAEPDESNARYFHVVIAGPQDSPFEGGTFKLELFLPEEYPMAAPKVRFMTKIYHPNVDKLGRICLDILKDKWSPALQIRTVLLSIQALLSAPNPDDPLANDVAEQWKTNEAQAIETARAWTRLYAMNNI

The assay addresses Ubiquitin-conjugating enzyme E2 N (Homo sapiens) (UniProt P61088). Nature of the assay: blockers of UBC13 ubiquitin chain synthesis – biochemical, TR-FRET, uHTS, primary screen (AID 485273). The settings on record: UBC13 polyubiquitin chain formation, at 20 µM, stronger effect = higher value.
For the molecule `Cc1ccccc1C(CC(=O)c1cccs1)C(C#N)C#N` (configuration not stated), the inhibition is 4.5%. Regarding `Cc1ccc(S(=O)(=O)N(C)c2ccc(OCC(=O)OCC(=O)N(CC#N)c3ccccc3)cc2)cc1`, the inhibition was -0.2%. Consider `COc1cc(CNCc2ccc(OC)c3ccccc23)cc(OC)c1OC`, for which the inhibition is 5.5%. Turning to `COc1cccc(N(C(=O)c2snc(C(N)=O)c2N)C(C(=O)NCC2CCCO2)c2c[nH]c3ccccc23)c1` (configuration not stated), the inhibition is 59.9% (active). For the molecule `CCN(CC)S(=O)(=O)c1ccc(NC(=O)c2cccnc2Cl)c(NC(=O)c2cccnc2Cl)c1`, the inhibition is -5.6%. For the molecule `COc1ccc(N(C(=O)c2snc(C(N)=O)c2N)C(C(=O)NC2CCCC2)c2ccco2)cc1OC` (configuration not stated), the inhibition is 80.3% (active). In the case of `CN1CCN(C(=O)CCc2nc(-c3ccc(Cl)cc3)no2)CC1`, the inhibition was -0.3%. Consider `COc1ccnc2c1c(=O)n(Cc1cccc(F)c1)c(=O)n2C`, for which the inhibition is 48.2% (active). To `CN(C)C(=O)c1ccc2c(c1)C1C3CCC(C3)C1C(c1ccccc1)N2` (configuration not stated) belongs -13.6%; to `CC(C)C[C@H](CO)Nc1nc(N(C)c2cccc(Cl)c2)c2ncn(C(C)C)c2n1`, 24.1%; to `O=C(CN1CCSCC1)N/N=C/c1ccc(Cl)cc1`, -14.1%. Under `CCCC(=O)N(CCN1CCOCC1)c1nc2ccc(OCC)cc2s1` stands -2.6%; under `COc1ccc(C(=O)Nc2ccc(-n3nncc3C(C)(C)C)cc2)cc1`, -4.8%; under `NC(N)=N/N=C/c1ccc(OCc2ccc(Cl)cc2Cl)cc1`, 108% (active). In the case of `CN1CCC(CN)(N2CCN(c3ccccc3)CC2)CC1`, the inhibition was 57.8% (active). To `CCN(CC)S(=O)(=O)c1cc(C(=O)Nc2ccccn2)ccc1C` belongs -8.9%; to `NCC(=O)c1cccc2ccc[n+]([O-])c12`, -7.7%; to `C#CCOCCOCCOCCNc1nc(N2CCN(C(=O)[C@H](C(C)C)n3cc(CCO)nn3)CC2)nc(N2CCN(C(=O)[C@H](C(C)C)n3cc(CCO)nn3)CC2)n1`, -11.8%.

For the molecule `O=C(CCCCCn1c(=O)[nH]c2ccccc2c1=O)NCCc1c[nH]c2ccccc12`, the inhibition is 58.3% (active). `Cc1nc(N2CCOCC2)c2c(C)c(C(=O)Nc3ccc(C(F)(F)F)cc3)sc2n1`: the inhibition was 5.6%. In the case of `C#CCNC(=O)C1=C[C@@H](c2ccccc2)[C@H](CCCO)[C@@H](OCC)O1`, the inhibition is 0.9%. To `O=C(CCc1c[nH]c2ccccc12)NCCOc1ccccc1` belongs -4.4%. To `CCOC(=O)c1ccc(Nc2cc3ccccc3c(=O)[nH]2)cc1` belongs -38.5%; to `COc1ccc(NC(=O)c2sc3nc(C)nc(N4CCN(c5ccccn5)CC4)c3c2C)c(OC)c1`, 5.6%. For the molecule `CCc1ccc(NC(=O)N[C@H](C(=O)O)C(C)CC)cc1` (some centres not stated), the inhibition is 10%.

`CC[n+]1cc(C)ccc1/C=C/c1ccc(N(C)C)cc1`: the inhibition was -286%. In the case of `CC(=O)N1C(=O)/C(=C2\SC(=S)N(NC(=O)c3ccc(O)cc3)C2=O)c2ccccc21`, the inhibition is -62.3%.

The values above are taken from PubChem BioAssay AID485273 (Sanford-Burnham Center for Chemical Genomics, 2010).
